Data: PubChem BioAssay
Calls of active or inactive are those of the source. Rule as the data show it, unless noted: active = inhibition above about 80%; inactive = the rest.

What was measured:
[1] = viability rescue of complex I mutant cybrids, primary screen, cell-based, galactose medium, ATP luminescence (AID 1645843;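 active = z-score of at least 1.8 in each of two replicates, scored against plate mean and spread of sample wells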;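 also: positive z means more ATP and so rescue of galactose-driven cybrid death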); details: complex I mutant cybrid cells, 72 h, stronger effect = higher value
[2] = LFS_MB_P medulloblastoma growth inhibition, cell-based, chromothripsis tumors, cisplatin or BGB combos (AID 1671449); details: LFS_MB_P medulloblastoma cells;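 also: cells exposed for 96 hours; 0% = vehicle DMSO and 100% = killing by high DMSO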
[3] = HDN33 neuroblastoma growth inhibition, cell-based, chromothripsis tumors, cisplatin or BGB combos (AID 1671450); details: HDN33 neuroblastoma cells, stronger effect = higher value;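 also: cells exposed to compound for four days; 0% = vehicle DMSO and 100% = cell killing by high DMSO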
[4] = ICB984 medulloblastoma cell growth inhibition, synergistic combos for chromothripsis tumors, cisplatin or BGB combos (AID 1671451; call rule not given here;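 also: cells exposed for 96 hours before readout; 0% = vehicle DMSO and 100% = killing by high DMSO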); details: ICB984 medulloblastoma cells, drug combinations, stronger effect = higher value
[5] = LFS_MB_1R medulloblastoma cell growth inhibition, synergistic combos for chromothripsis tumors, cisplatin or BGB combos (AID 1671452); details: LFS_MB_1R medulloblastoma cells, stronger effect = higher value;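 also: cells exposed for 96 hours before readout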
[6] = HTB85 osteosarcoma cell growth inhibition, synergistic combos for chromothripsis tumors, BGB or cisplatin IC20 combos (AID 1671453); details: HTB85 osteosarcoma cells, drug combinations, stronger effect = higher value;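 also: cells exposed for 96 hours before readout; 0% = vehicle DMSO and 100% = high DMSO killing control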
[7] = CRL2098 osteosarcoma cell growth inhibition, synergistic combos for chromothripsis tumors, BGB or cisplatin IC20 combos (AID 1671454); details: CRL2098 osteosarcoma cells, drug combinations, stronger effect = higher value;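 also: cells exposed for 96 h before readout; 0% = vehicle DMSO and 100% = killing by high DMSO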
[8] = HD-MB03 medulloblastoma cell growth inhibition, synergistic combos for chromothripsis tumors, BGB or cisplatin IC20 combos (AID 1671455; in the data active = inhibition above about 83%;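 also: 0% = vehicle DMSO and 100% = high DMSO as cytotoxic control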); details: HD-MB03 medulloblastoma cells, stronger effect = higher value
[9] = UWB1.289 ovarian carcinoma cell growth inhibition, synergistic combos for chromothripsis tumors, BGB or cisplatin combos (AID 1671456); details: UWB1.289 ovarian carcinoma cells, stronger effect = higher value;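 also: cells exposed to compound for four days; 0% = vehicle DMSO and 100% = killing by high DMSO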
[10] = LFS_MB_2R medulloblastoma cell growth inhibition, synergistic combos for chromothripsis tumors, cisplatin combos (AID 1671457); details: LFS_MB_2R medulloblastoma cells, stronger effect = higher value;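 also: cells exposed to compound for four days before readout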
[11] = MDA-MB-436 breast carcinoma cell growth inhibition, synergistic combos for chromothripsis tumors, BGB or cisplatin combos (AID 1671458; call rule not given here;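 also: cells exposed for 96 hours; 0% = vehicle DMSO and 100% = killing by high DMSO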); details: MDA-MB-436 breast carcinoma growth inhibition, drug combinations, stronger effect = higher value
[12] = UWB1.289_BRCA1 ovarian cancer growth, cell-based, BGB or cisplatin combinations (AID 1671459); details: UWB1.289 BRCA1 ovarian carcinoma, drug combinations, stronger effect = higher value
[13] = human astrocyte viability loss, single and combined drugs, cytotoxicity control for chromothriptic childhood tumor combination screen, cell-based, BGB or cisplatin IC20 combos (AID 1671460); details: Human astrocytes, drug combinations, stronger effect = higher value;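 also: cells exposed to compounds for 96 hours before viability readout; 0% = vehicle and 100% = killing control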
[14] = growth inhibition of BT084 medulloblastoma cells, cell-based, ICGC_MB145, cisplatin and BGB IC40 combos (AID 1671461); details: drug combinations, stronger effect = higher value;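 also: cells exposed to drugs for 96 hours; 0% = vehicle DMSO and 100% = high DMSO full killing control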
[15] = growth inhibition of RCMB18 medulloblastoma cells, cell-based, cisplatin and BGB IC40 combos (AID 1671462); details: stronger effect = higher value;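 also: cells exposed to compound for four days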
[16] = growth inhibition of CRL1545 osteosarcoma cells, cell-based, cisplatin and BGB IC20 combos (AID 1671464); details: stronger effect = higher value;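 also: cells exposed to compound for 96 hours before readout; 0% = vehicle DMSO and 100% = high DMSO killing control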
[17] = measured here: combination with BGB IC40, at 0.05 µM
[18] = measured here: with BGB IC20 combination, at 0.5 µM
[19] = measured here: with cisplatin IC20 combination, at 0.5 µM
[20] = measured here: combination with cisplatin, at 0.5 µM
[21] = measured here: combination with cisplatin, at 5 µM

CCCN1CCC(N2CCC(n3cc(-c4ccccc4)nn3)CC2)CC1
z-score [1]: 0.325 (inactive)

COc1cc(N2CCCC(c3nc(C(C)C)no3)C2)nc(N)n1 (stereo not given)
z-score [1]: 0.815 (inactive)

CCC1(O)C(=O)OCc2c1cc1n(c2=O)Cc2cc3cc(O)ccc3nc2-1 (stereo not given)
inhibition ([2]; at 0.5 µM, stronger effect = higher value): -23.8% (inactive) | inhibition ([2]; measured here: combination with BGB IC20, at 0.005 µM): -39% | inhibition ([2]; measured here: combination with BGB IC40, at 0.005 µM): -64.3% | inhibition [2, 17]: -39.2% | inhibition ([2]; measured here: combination with cisplatin, at 0.5 µM, stronger effect = higher value): -28.8% | inhibition ([2]; measured here: combination with cisplatin, at 5 µM, stronger effect = higher value): 80.4% | inhibition ([3]; BGB combo, at 5 µM): 96.2% | inhibition ([3]; at 0.5 µM): 75% (inactive) | inhibition ([3]; cisplatin combo, at 5 µM): 94.5% | inhibition [3, 18]: 83.6% | inhibition [3, 19]: 67.2% | inhibition ([3]; single agent, at 5 µM): 96% | inhibition ([4]; BGB IC20 combo, at 0.005 µM): -7.43% | inhibition ([4]; BGB IC40 combo, at 0.005 µM): -6.67% | inhibition ([4]; BGB IC40 combo, at 0.05 µM): 96.1% | inhibition ([4]; at 0.5 µM): -15.7% (inactive) | inhibition ([4]; cisplatin combo, at 0.05 µM): 96.4% | inhibition ([4]; cisplatin combo, at 0.5 µM): -28.1% | inhibition ([4]; cisplatin combo, at 5 µM): -59% | inhibition ([4]; measured here: 5 uM single agent, at 5 µM): -24.3% | inhibition ([5]; at 0.5 µM): 46% (inactive) | inhibition [5, 17]: -11.8% | inhibition [5, 20]: 91.8% | inhibition [5, 21]: 84.6% | inhibition ([6]; at 0.5 µM): 98% (active) | inhibition ([6]; measured here: with BGB IC20, at 0.5 µM): 97.4% | inhibition ([6]; measured here: with BGB IC20, at 5 µM): 98% | inhibition ([6]; measured here: with cisplatin IC20, at 0.5 µM): 97.8% | inhibition ([6]; measured here: with cisplatin IC20, at 5 µM): 99.5% | inhibition ([6]; single agent, at 5 µM): 99.6% | inhibition ([7]; at 0.5 µM): 43.5% (inactive) | inhibition ([7]; measured here: combination with BGB at IC20, at 0.5 µM): 62.2% | inhibition ([7]; measured here: combination with cisplatin at IC20, at 0.5 µM): 19% | inhibition ([8]; at 0.5 µM): 98.3% (active) | inhibition ([8]; measured here: combo with BGB at IC20, at 0.5 µM): 98% | inhibition ([8]; measured here: combo with cisplatin at IC20, at 0.5 µM): 98.2% | inhibition ([9]; at 0.5 µM): 83.6% (active) | inhibition ([9]; measured here: inhibition with BGB combination, at 0.05 µM): 5.35% | inhibition ([9]; measured here: inhibition with cisplatin combination, at 0.05 µM): 7.19% | inhibition ([10]; at 0.5 µM): -2.53% (inactive) | inhibition [10, 20]: 28.3% | inhibition [10, 21]: 65.3% | inhibition ([11]; at 0.5 µM): 65.8% (inactive) | inhibition ([11]; measured here: BGB combination, at 0.5 µM): 59% | inhibition ([11]; measured here: BGB combination, at 5 µM): 70.2% | inhibition ([11]; measured here: cisplatin combination, at 0.5 µM): 63.8% | inhibition ([11]; measured here: cisplatin combination, at 5 µM): 80.3% | inhibition ([12]; BGB combination, concentration series, at 5 µM): 95.1% | inhibition ([12]; at 0.5 µM): 89% (active) | inhibition ([12]; cisplatin combination, concentration series, at 5 µM): 102% | inhibition ([13]; at 0.5 µM): 73.4% (inactive) | inhibition ([13]; measured here: combo with BGB IC20, at 0.5 µM): 82.6% | inhibition ([13]; measured here: combo with cisplatin IC20, at 0.5 µM): 57.6% | inhibition ([14]; at 0.5 µM): 1.31% (inactive) | inhibition ([14]; cisplatin combination, at 0.5 µM): 54.4% | inhibition ([14]; cisplatin combination, at 5 µM): -68.1% | inhibition ([14]; measured here: BGB IC40 combination 0.05 uM, at 0.05 µM): -44.1% | inhibition ([14]; single agent, at 5 µM): -0.722% | inhibition ([15]; at 0.5 µM): 24% (inactive) | inhibition ([15]; cisplatin combo, at 5 µM): 79.3% | inhibition ([15]; measured here: BGB IC40 combination, at 0.05 µM): -9.73% | inhibition [15, 20]: 24.7% | inhibition ([15]; single agent, at 5 µM): 49.8% | inhibition ([16]; at 0.5 µM): 74.6% (inactive) | inhibition [16, 18]: 87.6% | inhibition [16, 19]: 67.5% | inhibition ([16]; single agent, at 0.05 µM): 14.1% | inhibition ([16]; single agent, at 5 µM): 99.4%
